Screens deposited in PubChem by several laboratories.
Mcl1 Bid PPI: disrupts binding of human Mcl-1 to Bid peptide; TR-FRET Mcl-1/Bid-Dy647 peptide binding, 1536-well; inhibition, % at 21.7 µM; hit rate 0.97% among 220,000;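 active = compounds that cut the binding signal by more than half at the single screening dose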;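 also: His-tagged Mcl-1 with europium anti-His antibody binding Bid BH3 peptide; 0% = Mcl-1 plus peptide wells and 100% = peptide-only wells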
GLD-1 RNA inh: GLD-1-TGE RNA interaction inhibition (C. elegans). hit rate 0.44% among 320,000. AID 2280. Q17339. inhibition, % at 5.96 µM. purified GLD-1 + fluorescein TGE RNA, fluorescence polarization;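 active = percent inhibition above a per-plate cutoff, the plate mean of test compounds plus 3 SD, cut at about 30% in these data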;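 also: 0% = DMSO wells with GLD-1 and probe and 100% = wells lacking GLD-1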
Target sequence (Q17339 whole entry, looked up): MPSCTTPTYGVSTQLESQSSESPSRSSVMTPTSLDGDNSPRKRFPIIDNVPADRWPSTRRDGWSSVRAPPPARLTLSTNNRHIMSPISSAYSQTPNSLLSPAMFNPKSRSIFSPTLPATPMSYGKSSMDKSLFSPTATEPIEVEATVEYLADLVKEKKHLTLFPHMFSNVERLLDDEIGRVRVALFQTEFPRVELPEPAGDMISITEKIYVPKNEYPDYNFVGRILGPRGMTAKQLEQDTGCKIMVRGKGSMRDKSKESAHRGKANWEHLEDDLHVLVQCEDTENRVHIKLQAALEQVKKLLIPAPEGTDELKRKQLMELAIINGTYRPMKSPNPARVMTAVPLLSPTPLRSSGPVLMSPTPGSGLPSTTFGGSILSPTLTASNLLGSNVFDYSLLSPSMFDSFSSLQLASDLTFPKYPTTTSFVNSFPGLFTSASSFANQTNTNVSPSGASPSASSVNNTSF
Bcl-xL primary: inhibitors of human Bcl-xL | inhibition, % at 10.9 µM | hit rate 0.7% among 320,000 | GST-Bcl-xL / FITC-Bim BH3 peptide fluorescence polarization;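 active = inhibition above the mean of all tested compounds plus 3 SD, cutoff set per campaign, cut at about 30% in these data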;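 also: 0% = DMSO wells and 100% = unlabeled Bim-BH3 peptide competitor; inhibitors lower millipolarization by displacing the labeled peptide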
Mcl1-Noxa inh: disrupts binding of human Mcl-1 to Noxa peptide | Q07820 | TR-FRET Mcl-1/Noxa peptide binding, 2 h | inhibition, % at 21.7 µM | hit rate 1.5% among 220,000 | AID 1022;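 active = compounds that cut the protein-peptide binding signal by more than 50% relative to plate controls in a single-dose test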;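 also: His-tagged Mcl-1 with rhodamine Noxa BH3 peptide and terbium anti-His antibody; 0% = Mcl-1 plus Noxa peptide wells and 100% = peptide-only wells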
MCL1-BIM inh: disrupts human MCL1 binding to BIM-BH3 peptide; Q07820; GST-MCL1 / FITC-Bim-BH3 fluorescence polarization; inhibition, % at 10.9 µM; hit rate 0.68% among 320,000;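 active = inhibition above the mean inhibition of all tested compounds plus 3 SD, set per campaign, cut at about 40% in these data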;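 also: 0% = DMSO wells and 100% = unlabeled Bim-BH3 peptide control; higher means more loss of mP so more displacement of Bim peptide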
Bim-Mcl-1: human Bim-Mcl-1 interaction inhibition; Q07820; Bead-based flow cytometry, Bim peptide-Mcl-1 binding; inhibition, % at 10 µM; hit rate 0.1% among 190,000; in the data active = inhibition above about 40%;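 also: 0% = no compound tracer wells and 100% = peptide blocker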
BCLXL inh confirm: Bcl-xL (human) inhibition, MCL1 counter-screen confirmation. GST-Bcl-xL / FITC-Bim BH3 peptide FP binding. hit rate 54% among 1,700. inhibition, % at 10.9 µM. shares compounds with MCL1-BIM inh;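 active = inhibition above a cutoff equal to the mean inhibition of all tested compounds plus 3 SD, cut at about 30% in these data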;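 also: 0% = DMSO wells and 100% = unlabeled Bim BH3 control peptide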
MCL1 inh confirm: MCL1-BIM-BH3 interaction inhibition, confirmation | hit rate 61% among 1,700 | AID 2168 | shares compounds with MCL1-BIM inh | inhibition, % at 10.9 µM | GST-MCL1 / FITC-Bim-BH3 fluorescence polarization;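 active = inhibition above the average of all tested compounds plus 3 SD, cut at about 40% in these data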;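 also: 0% = DMSO wells and 100% = unlabeled Bim-BH3 control peptide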
* = called active by the depositor; i = inactive; . = no result given; + = active, no number. Most compounds without a hit are left out; they make up all but 2.3% or so of the library.

SMILES	Mcl1 Bid PPI	GLD-1 RNA inh	Bcl-xL primary	Mcl1-Noxa inh	MCL1-BIM inh	Bim-Mcl-1	BCLXL inh confirm	MCL1 inh confirm
COc1cccc(N(CC(=O)N2CCCC2)S(C)(=O)=O)c1	.	6	-2	.	0	.	.	.
COCCN(CCOC)Cc1c(O)ccc2c1O/C(=C\c1ccco1)C2=O	.	72*	106*	.	110*	.	107*	118*
O=C(CCN1C(=O)/C(=C\C=C\c2ccccc2)SC1=S)Nc1ccccc1C(=O)O	.	-1	25	.	43*	.	15	12
O=C(CNCc1ccccc1)Nc1ccc(F)cc1	16	7	1	9	43*	-5	8	3
Cc1cccc(NC(=O)CNC(=O)c2cccs2)n1	.	6	4	.	8	.	.	.
Cc1csc(NC(=O)c2cc(-c3ccco3)nc3ccccc23)n1	12	-4	19	99*	40*	-2	21	60*
N=C1/C(=C\c2ccc(-c3cccc(C(=O)O)c3)o2)C(=O)N=C2SC=C(c3ccccc3)N12	98*	-26	0	93*	41*	.	10	35
Cc1cc(C)n2nc3nc4c(cc3c2n1)CCCC4	15	38*	111*	35	106*	-2	22	18
CN(Cc1ccccc1)C(=O)COC(=O)C1CCN(S(=O)(=O)c2ccc3c(c2)OCCO3)CC1	.	-5	-3	.	-7	.	.	.
CN1CCC(N(C)C(=S)NCCc2ccccc2)CC1	-22	-5	5	19	0	0	.	.
O=C1NC(=S)S/C1=C/c1ccc(N2CCOCC2)o1	-54	12	47*	i	65*	12	39*	32
COc1ccc(C2C(C(=O)c3cccs3)=C(O)C(=O)N2c2nnc(C)s2)cc1OC (stereo not drawn)	-4	70*	84*	-38	83*	-4	128*	154*
CC(=O)N1c2ccc(S(=O)(=O)NCC3CCC(C(=O)N4CCC(C)CC4)CC3)cc2CC1C (stereo not drawn)	.	3	4	.	1	.	.	.
CC(C)CCN1CCC(n2nccc2NC(=O)c2ccc3c(c2)OCO3)CC1	.	-3	4	.	8	.	.	.
O=C(O)C1Nc2c(Cl)cc(Cl)c(Cl)c2C2C=CCC12 (stereo not drawn)	.	14	65*	.	103*	.	123*	168*
CCOC(=O)CN1C=C(c2ccc3ccccc3n2)C(C[N+](=O)[O-])c2ccccc21 (stereo not drawn)	-8	-74	101*	-1	106*	-3	138*	172*
O=C(NNC(=O)C1CCC1)c1ccccc1F	.	-2	-1	.	-3	.	.	.
CCOC(=O)[C@@H]1[C@H]2COc3ccccc3[C@H]2N2C(=O)N(c3ccccc3)C(=O)[C@]12C	.	0	-2	.	-2	.	.	.
Cc1nc2nc(-c3cccs3)cn2nc1C	-27	72*	106*	62*	113*	0	100*	127*
Cc1cccc(N=N/C(=C\O)C(=O)c2cccs2)c1	-6	8	5	11	-2	-5	.	.
COCCNC(=O)NC(=O)CN1CCCc2ccccc21	-21	-5	51*	12	74*	-1	7	12
Cc1ccc(S(=O)(=O)N(C)C)cc1NC(=O)C(C)OC(=O)/C=C/c1cccs1 (stereo not drawn)	0	4	4	21	-1	.	.	.
CCC(=O)NC1=C(NC(C)c2ccccc2)C(=O)c2ccccc2C1=O (stereo not drawn)	5	0	2	24	-1	0	.	.
O=C(C/C=N\OCc1ccc([N+](=O)[O-])cc1)Nc1ccc(Br)cc1	14	9	1	18	4	0	.	.
CN(C)S(=O)(=O)c1cccc(-c2nnc3n2CCCCC3)c1	-12	0	4	-8	2	.	.	.
SMILES	Mcl1 Bid PPI	GLD-1 RNA inh	Bcl-xL primary	Mcl1-Noxa inh	MCL1-BIM inh	Bim-Mcl-1	BCLXL inh confirm	MCL1 inh confirm
O=C(Nc1nnc(C2CC2)s1)c1cccnc1Oc1ccc(Cl)cc1	-1	4	0	9	0	.	.	.
CCn1c(SC(C)C(=O)O)nc2sc3c(c2c1=O)CCC3 (stereo not drawn)	-58	11	11	67*	44*	-1	15	52*
COc1cccc(C2C=C(c3cccs3)Nc3ncnn32)c1OC (stereo not drawn)	-36	16	15	14	16	4	.	.
C/C(=N\NC(=O)c1ccccn1)c1ccc(Cl)cc1	-56	2	0	0	2	.	.	.
Cc1ccc(C)c(NC(=O)CN(C)C(=O)c2cccc(-n3cccc3)c2)c1	.	3	9	.	46*	.	10	64*
Cc1ccsc1C(=O)NCCc1c[nH]c2ccccc12	.	3	-1	.	4	.	.	.
CN(C)S(=O)(=O)c1cccc(NC(=O)c2cc(=O)[nH]c(=O)[nH]2)c1	.	-5	5	.	3	.	.	.
CCN1c2ccccc2N(C)C1(C)c1ccccc1 (stereo not drawn)	30	66*	88*	85*	94*	2	61*	98*
O=C(N/N=C/c1ccncc1)c1cccc(S(=O)(=O)Nc2ccc(Cl)cc2)c1	79*	3	-3	3	52*	.	-1	74*
CSc1cccc(NC(=O)c2ccccc2N(C)S(C)(=O)=O)c1	1	-4	-5	2	-9	-4	.	.
Cc1cc(C=C2C(=O)c3ccccc3C2=O)c(C)n1-c1cccc(C(=O)O)c1	-44	2	11	31	3	2	.	.
Cc1ccc(NC(=O)CC2SC3=NCCCN3C2=O)c(C)c1 (stereo not drawn)	-12	82*	110*	.	112*	-4	51*	56*
CCOc1ccc2noc3c2c1C(=O)c1ccccc1-3	-6	171*	152*	43	174*	0	146*	171*
O=C(NCCN1CCCC1)C(c1ccccc1)c1ccccc1	.	-5	5	.	5	.	.	.
COc1cccc(C(=O)NNC2=CC(=O)CC(C)(C)C2)c1	-67	26	2	-16	7	-1	.	.
CCN(CC)c1ccc2cc(-c3nc4ccccc4[nH]3)c(=O)oc2c1	96*	42*	81*	26	76*	3	89*	105*
O=C(N/N=C/c1ccncc1)c1cc([N+](=O)[O-])cc([N+](=O)[O-])c1O	9	-1	9	84*	43*	-2	12	49*
COc1ccccc1CNC(=O)COC(=O)c1cc(-c2ccco2)nc2ccccc12	32	10	29	92*	72*	3	35*	71*
Cc1cc(Cl)ccc1OCC(=O)OCC(=O)N1CCC(C(N)=O)CC1	.	7	2	.	-2	.	.	.
N#CC1=C2SCC(O)(c3ccccc3)N2C(=O)CC1c1ccccc1F (stereo not drawn)	16	6	7	9	2	2	.	.
